# The whole screen tested about 52,000 compounds, of which about 4,300 (8.3%) were called active. The sample holds actives, similar compounds and a random draw of the others, so the mix is not that of the screen. Rule as the data show it: active = survival mostly below about 52% (no sharp cut-off); inactive = mostly above about 56%.
# Test system: DeltatarO mutant
# Test: growth inhibition of S. aureus wild type versus tarO mutant, primary screen, teichoic acid synthesis inhibitors, RN4220, OD600 (AID 463173)
# Conditions: OD600, 18 h, stronger effect = lower value, screened at 18.75 µg/mL (by protocol)
row,Structure (SMILES),survival
1,CCOC(=O)c1cnc(NCc2ccc(OC)cc2OC)c2ccccc12,86% (inactive)
2,O=C(Nc1cccs1)Nc1cc(C(F)(F)F)ccc1Cl,11% (active)
3,Cc1cccc(NC(=O)c2cnn(-c3ccccc3)c2-n2cccc2)c1C,77% (inactive)
4,O=C(NCCc1ccc(Cl)cc1)c1ccc2c(c1)N(Cc1ccc(Cl)cc1)C(=O)CS2,50% (inactive)
5,COc1ccc(NC(=O)c2ccc(COc3ccccc3OC)o2)cc1OC,61% (inactive)
6,CCn1c(CN2CCCCC2)nc2cc(NC(=O)c3cc(OC)c(OC)c(OC)c3)ccc21,87% (inactive)
7,COc1ccc2cc3cc(C(=O)NCc4ccc(C)cc4)oc3nc2c1,83% (inactive)
8,CCOCCc1nn2c(=O)cc(COC(=O)c3ccc(NC(=O)C(C)(C)C)cc3)nc2s1,83% (inactive)
9,CCc1ccc(NCc2cc3ccc(OC)cc3n(CC(=O)Nc3ccccc3OC)c2=O)cc1,79% (inactive)
10,CC(=O)Nc1nonc1-c1nnc(SCC(=O)Nc2cc(C)ccc2C)n1-c1ccccc1,104% (inactive)
11,O=C(NC(=O)c1ccccc1)Nc1ccc(-n2nc(C(F)(F)F)cc2C(F)(F)F)cc1,173% (inactive)
12,O=C(Nc1ccc(Cl)cc1)N1CCC(CN2CCCC2)CC1,84% (inactive)
13,CC1=C(c2ccc(C(C)C)cc2)S(=O)(=O)N=C1N1CCC(C(=O)NCCc2ccco2)CC1,6% (active)
14,Cc1ccc(-n2c(SCC(=O)c3ccccc3)nc3c([nH]c4ccccc43)c2=O)cc1,-5% (active)
15,NS(=O)(=O)c1ccc(CCNC(=O)Cn2c(=O)c3cccn3c3ccc(F)cc32)cc1,89% (inactive)
16,Cc1ccc(Cn2c(C)c3cnn(CC(=O)N4CCN(c5ccc(F)cc5)CC4)c(=O)c3c2C)cc1,71% (inactive)
17,Cc1ccc(C)c(NC(=O)CSc2nc(=O)n(CCN(C)C)c3c2CCC3)c1,79% (inactive)
18,O=C(O)c1ccc(Nc2nc3ccccc3c3nncn23)cc1,95% (inactive)
19,COc1ccc(NC(=O)c2ccc3c(c2)sc2nc(-c4ccc(OC)cc4)cn23)cc1,61% (inactive)
20,CN(C)c1ccc(CNC(=O)CCn2c(=O)c3cccn3c3ccc(F)cc32)cc1,57% (inactive)
21,CCOC(=O)c1ccc(NC(=O)C2(S(=O)(=O)c3ccc(Cl)cc3)CC2)cc1,75% (inactive)
22,OC(c1ccccc1)c1nc2ccccc2n1Cc1c(F)cccc1Cl (configuration not stated),74% (inactive)

row,Structure (SMILES),survival
1,CCOC(=O)c1ccc2c(c1)[C@@H]1C=CC[C@@H]1[C@H](c1cccc(OC)c1OC)N2,-10% (active)
2,CCC(=O)N1CCc2cc(S(=O)(=O)CCC(=O)Nc3ccc(OC(F)(F)F)cc3)ccc21,83% (inactive)
3,O=C(O)CCCn1c(=O)oc2ccccc21,96% (inactive)
4,CC1=C(c2ccc(C(C)C)cc2)S(=O)(=O)NC1=NCc1ccccc1C,77% (inactive)
5,COc1ccc(-c2noc(CCC(=O)NCc3ccc(C)cc3)n2)cc1,103% (inactive)
6,Cc1c(Cl)cccc1NC(=O)CCn1c(=O)c2cccn2c2ccccc21,49% (inactive)
7,Cc1cc(Nc2ccccc2C)n2nc(Cc3ccc(Cl)cc3)nc2n1,64% (inactive)
8,CC(=O)c1cccc(NC(=O)c2sc3nc4c(cc3c2N)CCCC4)c1,60% (inactive)
9,Cc1ccc(S(=O)(=O)Nc2nc3n(n2)C(c2ccccc2Cl)C=C(c2ccccc2)N3)cc1 (configuration not stated),37% (active)
10,CC(=O)c1cccc(NC(=O)CN2C=NS(=O)(=O)c3ccc(C)cc32)c1,89% (inactive)
11,CCC(=O)N1c2ccccc2CC1C(=O)NCCN1CCN(c2cccc(Cl)c2)CC1 (configuration not stated),87% (inactive)
12,CCc1nc2sc3c(N4CCC(C)CC4)ncnc3c2c2c1CCCC2,134% (inactive)
13,COc1ccc(NC(=O)Cn2cnc3sc(C)c(S(=O)(=O)N4CCN(c5ccccc5OC)CC4)c3c2=O)cc1OC,67% (inactive)
14,Cc1cccc(OCC(=O)Nc2nonc2-c2ccc(Br)cc2)c1C,68% (inactive)
15,CC(=O)c1ccc(NC(=O)c2ccc(NC(=O)CCS(=O)(=O)c3cccs3)cc2)cc1,69% (inactive)
16,Cc1ccc2oc(-c3cc(NC(=O)c4ccco4)ccc3Cl)nc2c1,0% (active)
17,N#Cc1nc(/C=C/c2ccc(F)cc2)oc1N1CCCCC1,93% (inactive)
18,O=C(NCCCc1nc2ccccc2n1Cc1ccc(Cl)cc1Cl)c1ccco1,58% (inactive)
19,Cc1ccccc1CNC(=O)Cn1c(=O)c2cccn2c2cccnc21,76% (inactive)
20,O=c1c2cc3c(cc2nc2sc(Nc4cccc([N+](=O)[O-])c4)nn12)OCO3,123% (inactive)
21,CCOC(=O)c1c(NC(=O)COc2ccccc2Br)sc2c1CCCCC2,40% (active)
22,COc1ccc(N2CCN(CNC(=O)c3ccccc3)CC2)cc1,95% (inactive)

row,Structure (SMILES),survival
1,CCN(CC)CCCNC(=O)c1c(C)oc2ncn(CC(C)C)c(=O)c12,70% (inactive)
2,COc1ccc(CCNC(=O)c2cc(S(=O)(=O)N3CCCC(C)C3)cn2C)cc1OC (configuration not stated),47% (active)
3,Cc1ccccc1C(=O)N1CCN(CCc2ccccn2)CC1,49% (inactive)
4,Cc1c(C(=O)NCc2cccc(Cl)c2)sc2ncnc(N(C)C3CCCCC3)c12,101% (inactive)
5,COc1ccc(S(=O)(=O)NCC(c2ccc(N(C)C)cc2)N2CCc3ccccc32)cc1 (configuration not stated),78% (inactive)
6,Oc1c(C(c2ccccc2)N2CCN(Cc3ccccc3)CC2)sc2nc(-c3ccco3)nn12 (configuration not stated),37% (active)
7,CCOc1ccccc1NC(=O)C(=O)c1cc(C)n(-c2ccc(F)cc2)c1C,114% (inactive)
8,COc1ccc(OC)c(CCNC(=O)c2cc3c(=O)n(C)c4ccccc4c3n2C)c1,43% (active)
9,Cc1ccc(SCC(=O)Nc2cccc(-c3nc4cc(Cl)ccc4o3)c2C)cc1,60% (inactive)
10,Cc1cccc(C)c1NC(=O)Cn1cc(S(=O)(=O)Cc2ccc(F)cc2)c2ccccc21,78% (inactive)
11,Cc1cccc(C(=O)NNc2ncnc3c2cnn3-c2ccc(C)cc2C)c1,106% (inactive)
12,COc1ccc2c(c1)CCc1c(C(=O)Nc3c(C)nn(Cc4c(Cl)cccc4Cl)c3C)noc1-2,114% (inactive)
13,COc1cccc(C(=O)Nc2ccc3oc(-c4cccc5c(Br)cccc45)nc3c2)c1,59% (inactive)
14,Cc1nc2sc(C(N)=O)c(N)c2c(-c2ccc(Br)cc2)c1C(=O)Nc1ccc(Cl)cc1,10% (active)
15,COCCNC(=O)C1CCN(Cc2cc3ccccc3n2Cc2ccc(C)cc2)CC1,99% (inactive)
16,CCn1ccc2c(OCC(=O)Nc3ccccc3C)cccc2c1=O,8% (active)
17,COc1ccc(NC(=O)CC2C(=O)N(c3ccccc3)C(=O)N2CCc2sccc2C)cc1 (configuration not stated),65% (inactive)
18,COc1ccc(Nc2ncnc3scc(-c4ccc(F)cc4)c23)cc1,92% (inactive)
19,COc1ccc(CCNC(=O)c2cccc(Nc3nc4ccccc4nc3-n3nc(C)cc3C)c2)cc1OC,91% (inactive)
20,CC(C)CN(CC(C)C)c1nc(-c2ccc(Cl)cc2)nc2ccccc12,-1% (active)
21,COc1ccc(CNC(=O)c2cnn3c(C)c(Cc4ccc(F)cc4)c(C)nc23)cc1,80% (inactive)
22,CCc1ccccc1NC(=O)NCc1ccc2c(c1)CCN2C(=O)c1ccccc1,125% (inactive)

row,Structure (SMILES),survival
1,CCOC(=O)c1c(C)oc2ncnc(Nc3ccc(CC)cc3)c12,85% (inactive)
2,CC1CCCCC1NC(=O)CN1CCC(NC(=O)c2cccc(F)c2)CC1 (configuration not stated),85% (inactive)
3,COc1ccc(CNC(=O)CSCc2cnn(-c3ccccc3)c2-n2cccc2)cc1OC,106% (inactive)
4,COCCCNC(=O)c1ccc(Cn2c(=O)c3ccccc3n(Cc3c(C)cc(C)cc3C)c2=O)cc1,107% (inactive)
5,COc1ccccc1-c1nn(CCC(=O)Nc2cccc(C(C)=O)c2)c2nc(C)cc(C)c12,69% (inactive)
6,CC(=O)c1ccc(NS(=O)(=O)c2c(C)nc3scc(C)n3c2=O)cc1,88% (inactive)
7,CCOC(=O)c1scc(-c2ccc(C)cc2)c1S(=O)(=O)Nc1ccc(OC)c(Cl)c1,77% (inactive)
8,COc1cc(C2N=C(N)Nc3nc4ccccc4n32)ccc1OCCC(C)C (configuration not stated),68% (inactive)
9,COc1ccc(CCNC(=O)c2cc3sccc3n2Cc2ccc(Cl)cc2)cc1OC,88% (inactive)
10,COC(=O)c1ccccc1NC(=O)CCC(=O)N1CC(C)Sc2ccccc21 (configuration not stated),42% (active)
11,CCOc1ccc(-c2cc3nc(C4CCN(C(=O)OC(C)(C)C)CC4)c(C(=O)Nc4cccc(C(F)(F)F)c4)cn3n2)cc1,79% (inactive)
12,COc1ccc(C)cc1NC(=O)C1CCN(S(=O)(=O)c2cccc3nonc23)CC1,108% (inactive)
13,COc1ccc(OC)c(NC(=O)c2ccccc2)c1,105% (inactive)
14,CCC(=O)N1CCc2cc(Br)cc(S(=O)(=O)NCCc3ccccc3Cl)c21,39% (active)
15,COC(=O)c1sc2cccc(F)c2c1S(=O)(=O)NCc1ccc(F)cc1,103% (inactive)
16,Cc1ccccc1Nc1c(-c2ccc(Br)o2)nc2ccc(Cl)cn12,37% (active)
17,Cc1cccc(NC(=O)NC2COc3ccccc3C2)c1C (configuration not stated),69% (inactive)
18,COc1ccc(N2CCN(C(=O)c3cc4cc5ccc(Cl)cc5nc4o3)CC2)cc1,86% (inactive)
19,O=C(CCSCc1ccccc1Cl)NCc1ccc(F)cc1Cl,8% (active)
20,CCCCCCC1CC=C(C(=O)O)CC1 (configuration not stated),76% (inactive)
21,CCN(c1ccccc1)c1nnc(NC(=O)Nc2cccc(Br)c2)s1,80% (inactive)
